In the library only some 0.92% were active in any assay of this set; here they are far more common.
CIT2-GFP yeast: modulators of CIT2-GFP expression in yeast, primary screen, S. cerevisiae, GFP fusion, multiplex flow cytometry, MLPCN library | AID 2029, 2009 | S. cerevisiae CIT2-GFP strain, 3 h; 100 means same as DMSO wells | GFP response vs DMSO, % at 10 µM | 320,000 compounds, 0.065% hits;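 active = GFP response relative to DMSO above a set limit, near the screen mean plus 3 SD, cut at about 150% in these data; inconclusive = Fewer than 70 cells measured for a yeast strain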;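 also: ratio of well median GFP fluorescence to mean of DMSO wells on the plate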
LAP4 TOR yeast: modulators of LAP4-GFP expression in yeast, primary screen, S. cerevisiae, multiplex flow cytometry, MLPCN library | 3 h; median GFP as percent of DMSO wells | GFP response vs DMSO, % at 10 µM | 320,000 compounds, 0.34% hits;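 active = GFP response vs DMSO above a set limit, about the screen mean plus 3 SD, cut at about 150% in these data; inconclusive = under 70 cell events counted for the yeast strain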
MEP2 TOR yeast: modulators of MEP2-GFP levels in yeast, primary screen, S. cerevisiae, multiplex flow cytometry, MLPCN library; S. cerevisiae MEP2-GFP strain, 3 h; 100% = DMSO control level; AID 2016, 2009; 330,000 compounds, 0.51% hits; GFP response vs DMSO, % at 10 µM;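 active = GFP response versus DMSO above a set limit, roughly screen mean plus 3 SD, cut at about 180% in these data; inconclusive = fewer than 70 cells counted for a yeast strain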;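 also: median GFP fluorescence of the barcode-gated MEP2-GFP cells per well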
AGP1-GFP MLPCN: modulators of AGP1-GFP expression in yeast TOR pathway, primary screen, cell-based, multiplex flow cytometry, S. cerevisiae, MLPCN library; 320,000 compounds, 0.02% hits; AID 2066, 2009; 3 h; GFP as percent of DMSO wells; GFP response vs DMSO, % at 10 µM;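 active = GFP response relative to DMSO above a set limit, near screen average plus 3 SD, cut at about 150% in these data; inconclusive = fewer than 70 cells counted for the yeast strain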;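 also: median GFP channel fluorescence of the gated AGP1 strain per well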
RPL19A-GFP yeast: RPL19A-GFP expression modulators in yeast, primary screen, cell-based, S. cerevisiae, multiplex flow cytometry, MLPCN; S. cerevisiae RPL19A-GFP strain, 3 h; hits give low values; 330,000 compounds, 0.3% hits; percent response vs DMSO, % at 10 µM;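 active = percent response vs DMSO below 50%; inconclusive = fewer than 70 events counted for the yeast strain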;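 also: median channel GFP fluorescence of the barcoded RPL19A-GFP strain; ratio of sample median GFP to plate DMSO average so 100% = DMSO; lower means less RPL19A-GFP as with rapamycin TOR inhibition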
The depositor's hits bear a star; ? = inconclusive; . = no result given; + = active, no number; [ ] = dose if it differs, or a comment.

SMILES	CIT2-GFP yeast	LAP4 TOR yeast	MEP2 TOR yeast	AGP1-GFP MLPCN	RPL19A-GFP yeast
CCCc1c(C(=O)N/N=C/c2ccccc2C(F)(F)F)nnn1-c1nonc1N	103	97	105	97	100
CCOC(=O)CCC(NC(=O)c1ccc(NCN2C(=O)CCC2=O)cc1)C(=O)OCC (stereo not given)	101	100	99	103	102
COc1ccc(CNC(=O)c2ccc(Cn3cc(Cl)cn3)o2)cc1	90	101	105	98	101
CCCN1CCN(C(=O)c2oc3ccccc3c2NC(=O)C2CC2)CC1	102	99	98	101	99
O=C(Nc1ccc(F)cc1)C1CCCN(c2cnccn2)C1 (stereo not given)	109	152*	104	113	93
CCN(CC)c1ccc2c(Cl)c(Br)c(=O)oc2c1	?	556*[may fluoresce violet]	894*[may fluoresce violet]	74	147
C=CCCC(=O)N1CCC(n2nccc2NC(=O)c2ccc(OC)cc2)CC1	?	79	124	?	31*[may fluoresce violet]
CCC12OC(=N)C(C#N)(C1C)C(C#N)(C#N)C(c1ccccc1)O2 (stereo not given)	?	95	204*[may fluoresce violet]	15	74
Cc1ccc(S(=O)(=O)NCCCCCC(=O)Nc2c(C)n(C)n(-c3ccccc3)c2=O)cc1	?	62	251*[may fluoresce violet]	?	37*[may fluoresce violet]
CCOC(=O)N1CCN(c2cc(=O)n(C3CCCCC3)c(=O)[nH]2)CC1	?	60	266*[may fluoresce violet]	?	62
CC(=O)c1cc(C#N)c(SCc2ccccc2)nc1C	?	101	184*[may fluoresce violet]	.	56
O=C(/C=C/c1ccc(Cl)cc1)c1ccc([N+](=O)[O-])o1	?	60	279*[may fluoresce violet]	?	42*[may fluoresce violet]
COCCCOc1ccnc(CS(=O)c2nc3ccccc3[nH]2)c1C (stereo not given)	73	117	95	78	101
O=C1c2ccccc2CCC12N=NCC2c1ccccc1 (stereo not given)	?	133	246*[may fluoresce violet]	?	14*[may fluoresce violet]
COc1ccccc1NC(=O)C1C2CCCCC21 (stereo not given)	?	96	293*[may fluoresce violet]	?	13*[may fluoresce violet]
Cc1cccc(C)c1NC(=O)CNC(=O)C(C)N1CCN(c2cccc(Cl)c2)CC1 (stereo not given)	102	103	95	103	94
C[C@]12C=CC(=O)C=C1CCC1C2CC[C@@]2(C)C1CCC21OCCO1 (stereo not given in full)	105	89	91	94	98
COc1ncnc2c1oc1nc(C(C)C)c3c(c12)CC(C)(C)OC3	.	89	531*[may fluoresce violet]	28	44*[may fluoresce violet]
CCOC(=O)c1c(O)c2ccccc2n(CC)c1=O	84	142	106	81	74
O=C(O)c1ccccc1OCCOCCOc1ccccc1C(=O)O	?	80	147	24	44*[may fluoresce violet]
O=C1C2C3C=CC(C3)C2C(=O)N1CNc1ccc(O)cc1 (stereo not given)	95	139	128	121	70
O=C(COc1ccc([N+](=O)[O-])cc1)Nc1ccc(S(=O)(=O)N2CCOCC2)cc1	?	96	399*[may fluoresce violet]	24	58
C/C(=N/NC(N)=S)c1cc2ccc(O)cc2oc1=O	?	81	?	?	20*[may fluoresce violet]
S=c1[nH]nc(-c2ccco2)n1/N=C/C(Cl)=C/c1ccccc1	94	167*	111	89	90
CN(Cc1ccon1)C(=O)C1CCN(C2CCN(CCCc3ccccc3)CC2)CC1	107	67	96	92	106
SMILES	CIT2-GFP yeast	LAP4 TOR yeast	MEP2 TOR yeast	AGP1-GFP MLPCN	RPL19A-GFP yeast
Cc1oc2ccccc2c1-c1cn2c(n1)SCC2	?	95	?	?	11*[may fluoresce violet]
COc1ccc(NC(=O)Nc2c(O)ccc3ccccc23)cc1	?	96	?	?	22*[may fluoresce violet]
CCC(=O)Nc1ccc(NC(=S)NC(=O)c2cc3ccccc3o2)cc1	95	94	100	93	94
Cc1ccc(OCC(=O)Nc2cccc(O)c2)cc1C	?	93	221*[may fluoresce violet]	?	44*[may fluoresce violet]
Cc1ccc(N(CC2CO2)S(=O)(=O)c2ccccc2[N+](=O)[O-])cc1 (stereo not given)	106	101	107	98	101
Oc1c(Br)cc(Br)cc1C=Nc1cccc2ncccc12	65	191*	92	70	81
COc1cc(/C=N/Nc2nc(C)cc(=O)[nH]2)ccc1O	145	109	185*	98	111
C=CCN1C(=O)c2ccc(C(=O)NCCc3ccc(OC)c(OC)c3)cc2C1=O	.	76	99	86	100
COc1ccc(OC)c(CNC(=O)C2CCCN(S(=O)(=O)N3CCC(C)CC3)C2)c1 (stereo not given)	?	74	152	?	14*[may fluoresce violet]
Cc1ccc(NC(=O)Cc2nnc(SCC(=O)NC3=NCCS3)n2C)cc1	107	93	106	97	102
O=C(OCc1cc(Cl)ccc1OC(F)F)c1ccc([N+](=O)[O-])o1	76	157*	93	85	97
Cc1noc(C)c1NC(=O)N(C)C[C@H]1Oc2c(NC(=O)Nc3ccc4c(c3)OCO4)cccc2C(=O)N([C@H](C)CO)C[C@@H]1C	87	97	91	91	93
COc1ccccc1N=c1oc2cc(O)ccc2cc1C(N)=O	?	94	298*[may fluoresce violet]	?	15*[may fluoresce violet]
O=C(O)CN1C(=O)/C(=C\c2cccc(OC(=O)c3ccco3)c2)SC1=S	91	102	103	95	100
Cn1c(N)c(C(=O)COC(=O)c2cccs2)c(=O)n(C)c1=O	?	60	273*[may fluoresce violet]	?	64
COCCCn1c(=N)c(C(=O)NC2CCCCC2)cc2c(=O)n3ccccc3nc21	?	?	232*[may fluoresce violet]	?	54
Cc1cc(-c2ccc(N=Nc3c(S(=O)(=O)O)cc4cc(S(=O)(=O)O)cc(N)c4c3O)c(C)c2)ccc1N=Nc1c(S(=O)(=O)O)cc2cc(S(=O)(=O)O)cc(N)c2c1O	51	400*[may fluoresce red]	72	53	?
CNc1nc(C)c([N+](=O)[O-])c(Nc2ccc(OC)cc2)n1	105	101	107	104	106
Cc1cccc(N=c2oc3cc(O)ccc3cc2C(N)=O)c1	95	102	124	97	40*
Cc1ccc(S(=O)(=O)N2CCOCC2)cc1C(=O)OCCOc1cccc(Cl)c1	93	108	107	107	102
CN1C(=O)c2ccc(C(=O)NCc3ccccn3)cc2C1=O	109	103	107	105	104
O=C(O)CCC(NC(=O)OCc1ccccc1)C(=O)O (stereo not given)	98	107	104	99	98
CC(C)C(NS(=O)(=O)c1ccc2c(c1)Cc1cc(S(=O)(=O)NC(C(=O)O)C(C)C)ccc1-2)C(=O)O (stereo not given)	110	92	110	104	103
CC1=NN(c2ccccc2)C(=O)/C1=C/c1cccc(C)c1	100	101	101	93	107
Cc1ccc2[nH]c3c(=O)n(CC(=O)N4CCN(C)CC4)ncc3c2c1	117	111	193*	115	78
